From PubChem BioAssay (NCI)
Compounds without any hit were thinned out: in the full panel of roughly 79,000, 15% have a hit. Calls of active or inactive are those of the source. Cut-off read from the data, not from the text of the source: active = growth inhibition above about 70%; inactive = the rest.

Legend:
[1] = NCI Yeast Anticancer Drug Screen. Data for the rad52 strain (AID 147);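 note: 0% = growth of vehicle-treated control cultures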; details: S. cerevisiae rad52 mutant growth inhibition, active compounds read high
Outline: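 Yeast strain carrying a DNA damage repair alteration was exposed to test compounds. Growth inhibition was measured relative to vehicle-treated controls.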

[2] = NCI Yeast Anticancer Drug Screen. Data for the wt1 strain (AID 149);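 note: 0% = growth of vehicle-treated wt1 cultures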; details: S. cerevisiae wt1 strain (SPY 50644) growth inhibition, active compounds read high
Outline: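 Measured: growth of wt1 yeast under compound versus vehicle treatment, reported as inhibition.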

[3] = NCI Yeast Anticancer Drug Screen. Data for the rad50EPP+ strain (AID 151);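 note: 0% = growth of vehicle-treated control cultures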; details: S. cerevisiae rad50 mutant strain, active compounds read high
Outline: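 Yeast strain carrying rad50 alteration (rad50EPP+) exposed to compounds; growth inhibition measured relative to vehicle-treated controls.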

[4] = NCI Yeast Anticancer Drug Screen. Data for the mgt1 strain (AID 153); details: S. cerevisiae mgt1 mutant growth inhibition, active compounds read high
Outline: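 Yeast mgt1 strain (DNA repair/cell-cycle alteration panel) exposed to compounds; growth inhibition measured relative to vehicle-treated controls.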

[5] = NCI Yeast Anticancer Drug Screen. Data for the rad50 strain (AID 155);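 note: 0% = growth of vehicle-only cultures of the same strain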; details: S. cerevisiae rad50 strain growth inhibition, active compounds read high
Outline: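 Growth of the mutant yeast was measured after compound exposure and referenced to vehicle-treated cultures.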

[6] = NCI Yeast Anticancer Drug Screen. Data for the mec2-1 strain (AID 157); details: S. cerevisiae mec2-1 strain, active compounds read high
Outline: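 mec2-1 yeast strain, carrying an alteration in DNA damage repair or cell cycle control, was exposed to compounds; growth inhibition was measured relative to vehicle-treated controls.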

[7] = NCI Yeast Anticancer Drug Screen. Data for the sgs1 mgt1 strain (AID 161);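 note: 0% = growth of cultures given vehicle only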; details: S. cerevisiae sgs1 mgt1 strain, active compounds read high
Outline: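 This yeast growth screen uses a strain with defined DNA-repair lesions; compound-treated growth is compared with vehicle-treated growth.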

[8] = NCI Yeast Anticancer Drug Screen. Data for the CLN2oe strain (AID 163);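 note: 0% = growth of vehicle-only control cultures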; details: S. cerevisiae CLN2oe strain, active compounds read high
Outline: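 Yeast cells carrying a defined cell-cycle control alteration were exposed to test compounds. Growth inhibition was scored against vehicle-treated control cultures.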

[9] = NCI Yeast Anticancer Drug Screen. Data for the cln2 rad14 strain (AID 165);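 note: 0% = growth equal to vehicle treated cultures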; details: S. cerevisiae cln2 rad14 strain, active compounds read high
Outline: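 Yeast carrying cln2 and rad14 alterations (cell cycle control and DNA damage repair) were exposed to compounds. Growth inhibition was measured against vehicle-treated controls.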

[10] = NCI Yeast Anticancer Drug Screen. Data for the bub3 strain (AID 167); details: S. cerevisiae bub3 mutant strain, active compounds read high
Outline: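 Whole-cell yeast assay. The mutant strain was incubated with compounds, and growth inhibition was determined by comparison with vehicle-treated cells.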

[11] = NCI Yeast Anticancer Drug Screen. Data for the wt2 strain (AID 169);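 note: 0% = growth of vehicle-treated yeast cultures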; details: S. cerevisiae wt2 strain growth inhibition, active compounds read high
Outline: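 Yeast cells were exposed to test compounds, and growth inhibition was measured relative to vehicle-treated controls.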

[12] = NCI Yeast Anticancer Drug Screen. Data for the mlh1 strain (AID 171);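 note: 0% = growth of vehicle-treated control cultures of the same strain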; details: S. cerevisiae mlh1 strain growth inhibition, active compounds read high
Outline: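 Yeast carrying a defined genetic alteration in DNA damage repair or cell cycle control were exposed to test compounds. Growth inhibition was measured relative to vehicle-treated controls.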

[13] = NCI Yeast Anticancer Drug Screen. Data for the sgs1 strain (AID 173);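 note: 0% = growth of vehicle-only control cultures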; details: S. cerevisiae sgs1 mutant, active compounds read high
Outline: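 Yeast mutant strains carrying defined defects in DNA damage repair or cell cycle control were exposed to test compounds. Growth inhibition was scored against vehicle-treated controls.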

[14] = NCI Yeast Anticancer Drug Screen. Data for the mlh1 rad18 strain (AID 175); details: S. cerevisiae mlh1 rad18 strain growth inhibition, active compounds read high
Outline: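 Growth inhibition of the yeast strain was measured after compound exposure and expressed relative to vehicle-treated controls. The strain carries defined defects in DNA damage repair.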

[15] = NCI Yeast Anticancer Drug Screen. Data for the rad18 strain (AID 177); details: S. cerevisiae rad18 mutant growth inhibition, active compounds read high
Outline: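 Yeast carrying a defined DNA damage repair alteration were exposed to compounds. Growth inhibition was expressed relative to vehicle-treated controls.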

[16] = at 5.0 µM (retest, dose inferred, filed as 0.5)
[17] = at 50.0 µM (retest, dose inferred, filed as 5.0)

Measured: growth inhibition

CS(=O)(=O)O.[Ag]
inactive: [4]; at 1.2 µM 65% | [6]; at 1.2 µM 67% | [7]; [16] -25% | [8]; at 1.2 µM 62% | [9]; [16] 55% | [10]; [16] 4% | [11]; at 1.2 µM 27% | [14]; at 50.0 µM 43.8%
active: [1]; at 1.2 µM 72% | [1]; at 3.7 µM 99% | [1]; at 11.0 µM 99% | [1]; at 33.0 µM 99% | [1]; at 100.0 µM 98% | [2]; at 1.2 µM 77% | [2]; at 3.7 µM 99% | [2]; at 11.0 µM 99% | [2]; at 33.0 µM 99% | [2]; at 100.0 µM 98% | [3]; at 1.2 µM 92% | [3]; at 3.7 µM 99% | [3]; at 11.0 µM 100% | [3]; at 33.0 µM 99% | [3]; at 100.0 µM 98% | [4]; at 3.7 µM 99% | [4]; at 11.0 µM 99% | [4]; at 33.0 µM 99% | [4]; at 100.0 µM 98% | [5]; at 1.2 µM 71% | [5]; at 3.7 µM 99% | [5]; [16] 100% | [5]; at 11.0 µM 99% | [5]; at 33.0 µM 99% | [5]; [17] 100% | [5]; at 50.0 µM 91.5% | [5]; at 100.0 µM 98% | [6]; at 3.7 µM 99% | [6]; [16] 100% | [6]; at 11.0 µM 100% | [6]; at 33.0 µM 99% | [6]; [17] 98% | [6]; at 50.0 µM 92.5% | [6]; at 100.0 µM 98% | [7]; [17] 99% | [7]; at 50.0 µM 93.5% | [8]; at 3.7 µM 99% | [8]; at 11.0 µM 98% | [8]; at 33.0 µM 99% | [8]; at 100.0 µM 98% | [9]; [17] 98% | [9]; at 50.0 µM 92.2% | [10]; at 1.2 µM 80% | [10]; at 3.7 µM 98% | [10]; at 11.0 µM 99% | [10]; at 33.0 µM 96% | [10]; [17] 98% | [10]; at 50.0 µM 92% | [10]; at 100.0 µM 97% | [11]; at 3.7 µM 99% | [11]; at 11.0 µM 98% | [11]; at 33.0 µM 99% | [11]; at 100.0 µM 98% | [12]; at 1.2 µM 89% | [12]; at 3.7 µM 100% | [12]; at 11.0 µM 99% | [12]; at 33.0 µM 99% | [12]; at 100.0 µM 98% | [13]; at 1.2 µM 89% | [13]; at 3.7 µM 100% | [13]; at 11.0 µM 100% | [13]; at 33.0 µM 100% | [13]; at 100.0 µM 98% | [14]; [16] 100% | [14]; [17] 100% | [15]; at 1.2 µM 76% | [15]; at 3.7 µM 100% | [15]; at 11.0 µM 99% | [15]; at 33.0 µM 99% | [15]; at 100.0 µM 98%

O=C1C=C(NCCc2cc(Br)c(O)c(Br)c2)C(=O)c2ncccc21
active: [1]; at 33.0 µM 89% | [1]; at 100.0 µM 94% | [2]; at 100.0 µM 95% | [3]; at 33.0 µM 82% | [3]; at 100.0 µM 90% | [4]; at 100.0 µM 94% | [5]; at 33.0 µM 88% | [5]; [17] 89% | [5]; at 50.0 µM 92.1% | [5]; at 100.0 µM 94% | [6]; [17] 92% | [6]; at 50.0 µM 73.8% | [6]; at 100.0 µM 93% | [7]; [17] 83% | [7]; at 50.0 µM 89.5% | [8]; at 100.0 µM 90% | [9]; [17] 90% | [10]; [17] 96% | [10]; at 50.0 µM 95.5% | [10]; at 100.0 µM 94% | [11]; at 100.0 µM 91% | [12]; at 33.0 µM 82% | [12]; at 100.0 µM 96% | [13]; at 33.0 µM 82% | [13]; at 100.0 µM 96% | [14]; [17] 95% | [14]; at 50.0 µM 91% | [15]; at 11.0 µM 75% | [15]; at 33.0 µM 91% | [15]; at 100.0 µM 95%
inactive: [1]; at 1.2 µM 40% | [1]; at 3.7 µM 50% | [1]; at 11.0 µM 54% | [2]; at 1.2 µM 17% | [2]; at 3.7 µM 19% | [2]; at 11.0 µM 27% | [2]; at 33.0 µM 53% | [3]; at 1.2 µM 23% | [3]; at 3.7 µM 38% | [3]; at 11.0 µM 49% | [4]; at 1.2 µM 13% | [4]; at 3.7 µM 15% | [4]; at 11.0 µM 25% | [4]; at 33.0 µM 69% | [5]; at 1.2 µM 18% | [5]; at 3.7 µM 24% | [5]; [16] 1% | [5]; at 11.0 µM 44% | [6]; at 1.2 µM 6% | [6]; at 3.7 µM 21% | [6]; [16] -5% | [6]; at 11.0 µM 28% | [6]; at 33.0 µM 69% | [7]; [16] 4% | [8]; at 1.2 µM -5% | [8]; at 3.7 µM 39% | [8]; at 11.0 µM 41% | [8]; at 33.0 µM 55% | [9]; [16] 21% | [9]; at 50.0 µM 46.2% | [10]; at 1.2 µM -2% | [10]; at 3.7 µM -6% | [10]; [16] 12% | [10]; at 11.0 µM 5% | [10]; at 33.0 µM 68% | [11]; at 1.2 µM 13% | [11]; at 3.7 µM 15% | [11]; at 11.0 µM 26% | [11]; at 33.0 µM 67% | [12]; at 1.2 µM 27% | [12]; at 3.7 µM 27% | [12]; at 11.0 µM 36% | [13]; at 1.2 µM 28% | [13]; at 3.7 µM 29% | [13]; at 11.0 µM 43% | [14]; [16] 21% | [15]; at 1.2 µM 55% | [15]; at 3.7 µM 54%
